68 compounds from the supplement of paper PMC10498489 can be followed below.

The whole screen tested about 2,300 compounds, of which about 330 (14%) showed activity. Not all results are given here. Values without a mark were called inactive.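 How the source made its calls: active = median modified Z-score above 1.96; inactive = 1.96 or below.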

For this assay, the system named is HepG2 Srxn1-GFP reporter cells (+30 nM CDDO-Me). The assay can be described thus: Srxn1-GFP intensity median modified Z-score relative to plate median; higher = stronger NRF2 / oxidative stress reporter activation, active = hit call of the paper. As to conditions: 10 µM; exposure time: 24h. The method in brief: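 HepG2 Srxn1-GFP BAC reporter cells (20,000 per well, 96-well plates) were co-exposed to an NRF2 activator at 30 nM and compound at 10 μM (≤0.1% DMSO) for 24 h in three replicate plates. After formaldehyde fixation and Hoechst staining, confocal images were analysed per cell for cytoplasmic GFP, excluding images with under 100 cells. The value is the median over replicates of the per-plate modified Z-score of GFP intensity. Scaling used 1.4826 × median absolute deviation.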
Consider `OC[C@H]1O[C@@H](O[C@@H]2[C@@H](CO)O[C@](O)(CO)[C@H]2O)[C@H](O)[C@@H](O)[C@H]1O` [euspeclibcmpd170], for which the “Srxn1-GFP intensity median modified Z-score” value was 0.208.
As to `Cc1c(NC(=O)CCc2cccnc2)c(=O)n(-c2ccccc2)n1C`, the “Srxn1-GFP intensity median modified Z-score” value is 1.03.
The value for `CC(O)CN1CCN(CC(=O)O)CCN(CC(=O)O)CCN(CC(=O)O)CC1` (stereo not drawn) [euspeclibcmpd2179] was -0.14; that for `CC(=O)NCCc1ccc(O)c(C2C(=O)C(=O)c3c(c(O)c4c(C(=O)O)c(C(=O)O)c(O)cc4c3O)C2=O)c1` (stereo not drawn) [euspeclibcmpd1580] was -0.208; that for `COc1ccc(-c2coc3c4c(c(CC=C(C)C)c(O)c3c2=O)OC(C)(C)C=C4)cc1` [euspeclibcmpd2167] was -0.398.
As for `CC[C@]1(O)CC2CN(CCc3c([nH]c4ccccc34)[C@@](C(=O)OC)(c3cc4c(cc3OC)N(C)[C@H]3[C@@](O)(C(=O)OC)[C@H](OC(C)=O)[C@]5(CC)C=CCN6CC[C@]43[C@@H]65)C2)C1` (stereo partly drawn) [euspeclibcmpd320], the “Srxn1-GFP intensity median modified Z-score” value is 25.8 (active).
Regarding `CC(=O)OC=C1CSC2C(NC(=O)Cc3cccs3)C(=O)N2C1C(=O)O` (stereo not drawn) [euspeclibcmpd2267], the “Srxn1-GFP intensity median modified Z-score” value is 0.967.
As to `CN1CCC[C@@H]1Cc1c[nH]c2ccc(CCS(=O)(=O)c3ccccc3)cc12` [euspeclibcmpd938], the “Srxn1-GFP intensity median modified Z-score” value was -0.193.
In the case of `COC(C)(C)CCC[C@H](C)C=CC=C(C)CC(=O)OC(C)C` [euspeclibcmpd1162], the “Srxn1-GFP intensity median modified Z-score” value is 0.521.
Take `O=C(O)Cc1cc(I)c(Oc2ccc(O)c(I)c2)c(I)c1` [euspeclibcmpd1243]: the “Srxn1-GFP intensity median modified Z-score” value was 8.98 (active).
For `NS(=O)(=O)c1ccc(C(=O)O)cc1` [euspeclibcmpd1180] the value was 0.0784.
For the compound `COc1c2c(cc3occ(-c4ccc5c(c4)OCO5)c(=O)c13)OC(C)(C)C=C2` [euspeclibcmpd1957], the “Srxn1-GFP intensity median modified Z-score” value is 7.5 (active).
Turning to `CC(=O)OCC(=O)[C@@]1(O)[C@@H](C)CC2C3CC=C4CC(=O)C=C[C@]4(C)[C@@]3(F)[C@@H](O)C[C@@]21C` (stereo partly drawn) [euspeclibcmpd2268], the “Srxn1-GFP intensity median modified Z-score” value was 0.239.
In the case of `CC(=O)O/C1=C2\C(C)[C@@H](OC(=O)C(O)[C@@H](NC(=O)c3ccccc3)c3ccccc3)C[C@@](O)([C@@H](OC(=O)c3ccccc3)C3[C@](C)(C1=O)[C@@H](O)C[C@H]1OC[C@@]31OC(C)=O)C2(C)C` (stereo partly drawn) [euspeclibcmpd631], the “Srxn1-GFP intensity median modified Z-score” value is 0.274.
As for `COc1cc2occ(-c3ccc(OC)c(OC)c3OC)c(=O)c2cc1OC` [euspeclibcmpd2240], the “Srxn1-GFP intensity median modified Z-score” value was 0.129.
On to `CC(=O)Oc1ccc2c(C)cc(=O)oc2c1` [euspeclibcmpd2400], for which the “Srxn1-GFP intensity median modified Z-score” value was -0.419.
For the compound `COc1ccc2oc(-c3ccccc3OC)cc(=O)c2c1` [euspeclibcmpd1670], the “Srxn1-GFP intensity median modified Z-score” value is 3.62 (active).
`COC(=O)C(c1ccccc1Cl)N1CCc2sccc2C1` (stereo not drawn) [euspeclibcmpd599]: the “Srxn1-GFP intensity median modified Z-score” value is -0.316.
Take `[Cl][Ca][Cl]` [euspeclibcmpd2470]: the “Srxn1-GFP intensity median modified Z-score” value is 1.27.
Regarding `NC(=O)CCC(N)C(=O)O` (stereo not drawn) [euspeclibcmpd1404], the “Srxn1-GFP intensity median modified Z-score” value was -0.533.
On to `CO[C@H]1/C=C/O[C@@]2(C)Oc3c(C)c(O)c4c(O)c(c5c(nc6cc(C)ccn65)c4c3C2=O)NC(=O)/C(C)=C\C=C\C(C)[C@H](O)[C@@H](C)C(O)[C@@H](C)[C@H](OC(C)=O)[C@@H]1C` (stereo partly drawn) [euspeclibcmpd745], for which the “Srxn1-GFP intensity median modified Z-score” value is -0.528.
As for `C=C(C)c1cc(O)c(C)cc1O` [euspeclibcmpd1354], the “Srxn1-GFP intensity median modified Z-score” value is 6.7 (active).
Consider `C=C1c2c(Cl)ccc(O)c2C(=O)C2C(=O)[C@]3(O)C(=O)C(C(N)=O)C(=O)C(N(C)C)[C@@H]3[C@@H](O)[C@H]12` (stereo partly drawn) [euspeclibcmpd381], for which the “Srxn1-GFP intensity median modified Z-score” value was 0.0643.
In the case of `CC(=O)Nc1cccc(O)c1` [euspeclibcmpd1259], the “Srxn1-GFP intensity median modified Z-score” value was -0.0594.
As for `CC(CCC(=O)O)[C@H]1CCC2C3C(=O)C[C@@H]4CC(=O)CC[C@]4(C)C3CC(=O)[C@@]21C` (stereo partly drawn) [euspeclibcmpd357], the “Srxn1-GFP intensity median modified Z-score” value was 0.217.
In the case of `O=C(O)c1cc(=O)c2ccccc2o1` [euspeclibcmpd1112], the “Srxn1-GFP intensity median modified Z-score” value was -0.193.
In the case of `O=C(O)CN1C(=O)c2cccc3cccc(c23)C1=O` [euspeclibcmpd433], the “Srxn1-GFP intensity median modified Z-score” value is 2.2 (active).
For `O=C(O)/C=C/C=C/c1ccccc1` [euspeclibcmpd1620], the “Srxn1-GFP intensity median modified Z-score” value was -0.147.
In the case of `CCOc1ccc2ccccc2c1C(=O)NC1C(=O)N2C1SC(C)(C)C2C(=O)O` (stereo not drawn) [euspeclibcmpd2391], the “Srxn1-GFP intensity median modified Z-score” value was -0.175.
Turning to `COc1ccc(-c2cc(=O)c3cc(OC)ccc3o2)cc1` [euspeclibcmpd2272], the “Srxn1-GFP intensity median modified Z-score” value is -0.0301.
`O=c1oc2ccccc2cc1O` [euspeclibcmpd2250]: the “Srxn1-GFP intensity median modified Z-score” value is -0.381.
For the compound `CCOc1ccc(S(=O)(=O)O)c2cccnc12` [euspeclibcmpd2064], the “Srxn1-GFP intensity median modified Z-score” value is 0.0425.
For `O=C1C(CO)OC(O)C(O)C1O` (stereo not drawn) [euspeclibcmpd526] the value was -0.212; for `COc1cc(O)c2c(=O)c(OC)c(-c3ccc(OC)c(OC)c3)oc2c1` [euspeclibcmpd1656], -0.275; for `CC(=O)NC(CCC(C)C)C(=O)O` (stereo not drawn), 1.23.
The value for `CO[C@H]1/C=C/O[C@@]2(C)Oc3c(C)c(O)c4c(O)/c(c(=CNN5CCN(C)CC5)c(O)c4c3C2=O)=N\C(=O)/C(C)=C\C=C\C(C)[C@H](O)[C@@H](C)[C@@H](O)[C@@H](C)[C@@H](OC(C)=O)[C@@H]1C` (stereo partly drawn) [euspeclibcmpd263] was -0.401.
Take `CC[C@]1(O)CC2CN(CCc3c([nH]c4ccccc34)[C@@](C(=O)OC)(c3cc4c(cc3OC)N(C=O)[C@H]3[C@@](O)(C(=O)OC)[C@H](OC(C)=O)[C@]5(CC)C=CCN6CC[C@]43[C@@H]65)C2)C1` (stereo partly drawn) [euspeclibcmpd836]: the “Srxn1-GFP intensity median modified Z-score” value is 27.5 (active).
For `CC1(C)CC2C(=O)CCC3OC3(C)CCC21` (stereo not drawn) [euspeclibcmpd2011] the value was -0.362.
On to `COc1ccc2oc(-c3ccccc3OC)cc(=O)c2c1`, for which the “Srxn1-GFP intensity median modified Z-score” value is 0.553.
Turning to `O=C(O)CC(O)(CC(=O)O)C(=O)O` [euspeclibcmpd2464], the “Srxn1-GFP intensity median modified Z-score” value is -0.363.
On to `COc1cc(C=CC(=O)O)ccc1O` [euspeclibcmpd1346], for which the “Srxn1-GFP intensity median modified Z-score” value was -0.142.
For `COc1ccc(-c2coc3cc(OC)ccc3c2=O)cc1` [euspeclibcmpd2413] the value was -0.165; for `NCCCC(N)C(=O)O` (stereo not drawn) [euspeclibcmpd2233], -0.13.
`NCCc1cc[nH]n1` [euspeclibcmpd614]: the “Srxn1-GFP intensity median modified Z-score” value is 1.24.
`O=C(COC(=O)C12CC3CC(C1)CC(c1ccccc1)(C3)C2)Nc1ncc(C(F)(F)F)cc1Cl`: the “Srxn1-GFP intensity median modified Z-score” value is 1.42.
For the compound `Cc1coc2c1C(=O)C(=O)c1c-2ccc2c1CCCC2(C)C` [euspeclibcmpd1647], the “Srxn1-GFP intensity median modified Z-score” value was 2.22 (active).
The value for `NC(C(=O)C(O)C(O)CO)C(O)O` (stereo not drawn) [euspeclibcmpd1661] was -0.409; that for `C=C1CC2C3=CC(C)=C4CC(=O)CC[C@]4(C)C3CC[C@]2(C)[C@@]1(OC(C)=O)C(C)=O` (stereo partly drawn) [euspeclibcmpd860] was 1.04; that for `CC(=O)OCC(=O)C1CCC2C3CC=C4CC(=O)CC[C@]4(C)C3CC[C@]12C` (stereo partly drawn) [euspeclibcmpd6] was -0.444.
Regarding `Cc1ccc(-n2c(C)cc(C(=O)Cn3ncc(Cl)c(Cl)c3=O)c2C)cc1`, the “Srxn1-GFP intensity median modified Z-score” value is 29 (active).
For `N=c1ccn(C2O[C@H](CO)[C@@H](O)[C@H]2O)c(=O)[nH]1` (stereo partly drawn) [euspeclibcmpd2152] the value was -0.285; for `COCCCCC(=NOCCN)c1ccc(C(F)(F)F)cc1` [euspeclibcmpd828], -0.302; for `OC[C@@H](O)[C@@H](O)[C@H](O)[C@@H](O)CO` [euspeclibcmpd2147], -0.0321.
`O=c1c(-c2cc(O)c(O)c(O)c2)coc2cc(O)c(O)c(O)c12` [euspeclibcmpd1958]: the “Srxn1-GFP intensity median modified Z-score” value was -0.398.
For `CCCCCc1c2c(cc(O)c1C(=O)O)OC(=O)c1c(cc(OC)cc1C(=O)CCCC)O2` [euspeclibcmpd1731] the value was 4.46 (active); for `CC12CCC(=O)N1C(C(=O)NCCCNS(C)(=O)=O)CS2` (stereo not drawn), 2.02 (active); for `Cc1ccc(Cl)c2cccnc12`, 1.45.
For `O=C1/C(=C/c2cccs2)CSC/C1=C/c1cccs1` the value was 13.2 (active); for `COc1ccc(/C=C/C(=O)O)cc1OC` [euspeclibcmpd2368], -0.475.
For the compound `CCC(=O)c1ccc(O)cc1` [euspeclibcmpd1262], the “Srxn1-GFP intensity median modified Z-score” value is 0.156.
The value for `CCCCCN(C)CCC(O)(P(=O)(O)O)P(=O)(O)O` [euspeclibcmpd2308] was -0.118; that for `CC(C)(C)CC(=O)OCC(=O)[C@@]1(O)CCC2C3CC=C4CC(=O)C=C[C@]4(C)C3[C@@H](O)C[C@@]21C` (stereo partly drawn) [euspeclibcmpd2328] was -0.406; that for `O=C(O)CC(O)(CC(=O)O)C(=O)O` [euspeclibcmpd2462] was 0.449.
On to `Oc1c(I)cc(I)c2cccnc12` [euspeclibcmpd2015], for which the “Srxn1-GFP intensity median modified Z-score” value was 1.62.
For `COC(=O)CC1C(C)(C)C(O)C2CC3=C4CC(O)OC(c5ccoc5)C4(C)CCC3C1(C)C2=O` (stereo not drawn) [euspeclibcmpd1860] the value was 0.479.
For `Nc1ccc(S(=O)(=O)N=c2[nH]ccs2)cc1` [euspeclibcmpd281] the value was -0.259; for `COc1ccc2c(c1)O[C@H]1c3ccc(OC)cc3OC[C@@H]21` [euspeclibcmpd1733], -0.45; for `NC(=O)CCC(NC(=O)C(N)CO)C(=O)O` (stereo not drawn) [euspeclibcmpd2427], -0.15.
